Measurements: the supplement of paper PMC3334620
Over roughly 33,000 sequences, “E-score (-0.5 to 0.5)” has its median near -0.0034; the highest 2% begin near 0.25. Only a selection was taken, and the highest values are over-represented in it overall.

These sequences were tested against T1, Yap3 (UniProt P38749) (assay: PBM E-score (8-mer binding enrichment) (E-score (-0.5 to 0.5)); higher = stronger / more preferred TF binding). Settings: protein concentration: 100 nM; construct: GST-full length.
T1 sequence: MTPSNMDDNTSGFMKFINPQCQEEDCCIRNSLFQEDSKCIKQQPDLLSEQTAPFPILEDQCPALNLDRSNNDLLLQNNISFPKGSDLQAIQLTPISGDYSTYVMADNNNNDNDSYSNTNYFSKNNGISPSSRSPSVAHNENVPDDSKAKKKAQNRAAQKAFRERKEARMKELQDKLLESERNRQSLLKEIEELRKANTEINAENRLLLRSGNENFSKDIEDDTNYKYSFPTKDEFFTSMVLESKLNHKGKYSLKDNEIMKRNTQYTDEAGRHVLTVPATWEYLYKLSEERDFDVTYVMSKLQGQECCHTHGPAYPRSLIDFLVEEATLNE
Experimental: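 Universal 'all 10-mer' protein binding microarrays (Agilent AMADID 015681) probed with GST-tagged S. cerevisiae TFs (full-length or DBD) made by in vitro transcription/translation (PURExpress), about 100-200 nM. Bound TF was detected with fluorescent anti-GST. Each ungapped 8-mer (which stands for itself and its reverse complement) is scored by the PBM enrichment score (E-score), a modified Wilcoxon-Mann-Whitney statistic from -0.5 to +0.5, computed with the Universal PBM Analysis Suite. Scale: above 0.35 generally sequence-specific binding.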

Sequence	PBM E-score
GTAAATAA	0.267
AGAAGTCG	0.0232
ACTAAGAA	0.205
CCTCAGGC	-0.249
GCAATCCA	0.0882
ACGAACCC	-0.133
GTCCCTTA	0.179
CTATTTTC	0.114
CATCAGAC	-0.133
AGACCTGG	-0.0312
ATCTCTGC	0.0777
AATCTGCG	-0.0221
ATTAATAC	0.201
TACGCTGA	0.156
ATTTGTAG	0.117
ATGCGCAA	0.0772
AAGAGATT	0.0728
CATAATAA	0.105
CGTATTAC	0.231
AAAAACGA	0.256
AATTACGG	0.235
CAGAATCA	0.0924
CATTATTA	0.334
GTTAACAA	0.205
AATTATTA	0.311

Sequence	PBM E-score
CTTATTGC	0.0255
CTGTTTCA	0.0525
AATCGACC	-0.00549
CCATCTTA	0.00932
TTAATTAA	0.0675
ATAAAGAA	0.26
ACTCGTTC	-0.0576
CTAGTAAA	0.0933
ATTTGTCA	0.313
GATTACAA	0.154
ATAGTTAA	0.114
AAGCCTTC	-0.0737
AGCAAAAA	0.122
ATCTTGCA	0.151
TGAGTCAA	0.0132
GCATAAAA	0.147
ATAAAGTA	0.286
AAATAAAT	0.241
ACAATTAT	0.248
ATTAGTCG	0.12
GTGATCGA	0.282
TTAGTAAA	0.295
ACGTAATA	0.44
ACCTAATA	0.274
ACGCGCTA	0.0658

Sequence	PBM E-score
TTAAATAA	0.155
CTATCTCA	-0.0511
ATGTATTA	0.178
TAGGGCAA	-0.0175
CTTGTTAC	0.0269
ACATAACA	0.285
AGACATAT	0.185
GGCAGTCA	-0.11
ATTTAGTC	0.167
ACCATAAG	-0.0758
AGAGAAAA	0.0508
ATTAAAAG	0.0983
AATTACCA	0.256
CAATTAGC	0.085
ACGGCAAA	0.134
AGGGGTTG	-0.134
AAGTATCA	0.052
ACCAATAC	0.0412
CAGAGTTA	-0.0557
ATTAGTTG	0.192
GTTACTAA	0.339
CTAATTAA	0.135
AGTATTAT	0.1
CAACATAC	0.0807
ATTAGGTA	0.167

Sequence	PBM E-score
ACGTAAGA	0.23
CCTAATGA	0.128
GACTAAAA	0.0994
CTCCTCCC	-0.358
ATTGCAAG	0.0639
ATACCAAC	0.202
AATCGCGA	0.255
CATTATAA	0.0345
TGACGTCA	0.331
GTATTAAC	0.0508
ACTAAATC	0.198
GAACGGTA	0.083
GCCGATCA	0.00289
AATTTATG	0.252
GCAAAAGC	0.0339
CAAATCCA	0.151
AATCGGGA	0.0297
ATATTAAG	0.0834
CAAAACTA	0.223
CTATGGGA	-0.103
ACTTATTC	0.162
GAATAAAA	0.178
AATATGGC	0.0119
AGGTATAA	0.0868
ATTATCTC	0.268

Sequence	PBM E-score
ACATTTTA	0.259
TAACATAA	0.337
AATATTTA	0.295
GTACTGAA	0.117
ATGCGCCG	0.00281
AACATACG	0.183
CGGCGTAC	-0.15
CTATATAC	0.367
GAACAAAC	0.227
GTGACTCA	0.0409
GTAATAAA	0.266
CATAAGTC	0.112
AATTATGC	0.273
AACAGCAC	0.0426
CTAACACA	0.146
CATGAGTA	0.0202
GATAGAAA	0.187
GACAGCTA	-0.119
AGCGATTA	0.00413
CGTGGATA	-0.0137
AAGTAAAC	0.0216
AATTAATG	0.29
CTCTAATC	-0.0693
AACCATAC	0.0832
GAGGGGCA	-0.299

Sequence	PBM E-score
ACGCTCAC	-0.0296
ATAAGCAA	0.137
CAGTAATG	0.0685
GATCTTGA	0.0634
CGCTATCC	0.0718
CGCAATAA	0.191
CTTAGTAC	0.0262
AATTGGAG	-0.0503
AATTTCCG	0.237
TAAAAATA	0.26
ATGTAGTA	0.237
ATTGGTTG	0.118
AATTAGTA	0.369
AAAGTACA	0.27
CCTAATAA	0.146
AATCCGGA	0.256
AGCAACGA	0.117
TCCTACAA	0.0495
CTTCTGAA	0.0313
GCTACTAC	0.255
CGATAGAA	0.0788
GATAATCA	0.221
CCCACGTC	-0.122
CTCTCGGA	0.00281
AGTAAATA	0.26

Sequence	PBM E-score
ATCAGAGG	-0.132
AACATCTC	0.08
AAATATTT	0.249
ATTATTGG	0.0681
GATTACGA	0.291
ACACGTAA	0.217
TGTTGGAA	0.122
ACGCGTAA	0.0957
GATGGGGA	-0.0817
AATAAGAT	0.075
CAAGCTAG	-0.0475
GTACAAAA	0.233
ACTTCATC	0.0677
CGCGTGGA	-0.183
AATCAATT	0.256
TAACTAAA	0.165
CTTAAATA	0.092
ACGCGGGG	-0.0549
CATTAGAA	0.123
ACAAACAA	0.173
CCTACTAC	-0.17
CTAAAATA	0.148
CGTGAACC	-0.157
